Screening results: PubChem, National Center for Advancing Translational Sciences (NCATS)
JMJD2A Tudor: qHTS Assay for Inhibitors of JMJD2A-Tudor Domain. hit rate 4.4% among 390,000. Potency, µM (titrated, usually from 114 µM), without a hit: at the top dose activity change, negative = inhibition, actives largely listed as inhibitors. AlphaScreen JMJD2A-Tudor / H3K4me3 peptide binding. Lysine-specific demethylase 4A (Homo sapiens), O75164; note: potency is the fitted concentration of half-maximal effect; % is set by controls: 0 for no effect and ±100 for the full control effect; nearly all actives have a fitted effect of over 50% in size
BAZ2B block: qHTS Assay for Inhibitors of BAZ2B; Bromodomain adjacent to zinc finger domain protein 2B (Homo sapiens), Q9UIF8; AlphaScreen BAZ2B-H3K14Ac peptide displacement; Potency, µM (highest dose often 114 µM), for the others: at the highest dose activity change, negative = inhibition, most hits filed as inhibitors; hit rate 4.4% among 360,000; note: potency is the fitted concentration of half-maximal effect; % is set by controls: 0 for no effect and ±100 for the full control effect; nearly all actives have a fitted effect of over 60% in size
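Protein-peptide AlphaScreen: BAZ2B 50 nM, b-H3K14Ac 50 nM, 1x PBS pH 7.4 + 0.01% Tween-20. Preincubation 30 min RT; cpd 30 min RT (top 110 uM); beads 20 min RT, light-protected.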
PI5P4K alpha inh: qHTS for Inhibitors of phosphatidylinositol 5-phosphate 4-kinase (PI5P4K); max response, %; hit rate 1.2% among 330,000; AID 652105, 2013; PI5P4Kalpha enzyme, ADP-Glo luminescence, 60 min; hits give low values; active = max response of -50% or lower; inconclusive = between -30% and -50%; inactive = -30% or higher; note: value at the top dose of about 77 µM; % is set by controls: 0 for no effect and ±100 for the full control effect
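Human PI5P4Kalpha with substrate in 0.038 M HEPES pH 7.4, 0.28 mM EGTA, 0.1% CHAPS, 5% DMSO; reaction started with 5 microM ATP (final), 60 min at room temperature. ADP formed read by ADP-Glo luminescence.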
HP1b binding inh: HTS for Inhibitors of HP1-beta Chromodomain Interactions with Methylated Histone Tails. Chromobox protein homolog 1 (Homo sapiens), P83916. AlphaScreen HP1-beta / biotin-H3K9me3 peptide binding. Potency, µM (titrated, usually from 114 µM), for inactives: at the highest dose activity change, negative = inhibition, actives largely listed as inhibitors. hit rate 0.56% among 390,000. AID 540317, 2011; note: potency is the fitted concentration of half-maximal effect; nearly all actives have a fitted effect of over 70% in size
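AlphaScreen: HP1-beta (50 nM) preformed 30 min with biotin-H3(1-18)K9me3 peptide (50 nM) in PBS pH 7.4, 0.01% Tween-20. Compound added for 30 min at RT, then streptavidin donor/nickel chelate acceptor beads (10 ug/mL) for 30 min.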
PLK1 PBD inh: qHTS for Inhibitors of PLK1-PDB (polo-like kinase 1 - polo-box domain): Primary Screen; Serine/threonine-protein kinase PLK1 (Homo sapiens), P53350; Plk1 PBD binding of FITC phosphopeptide, fluorescence polarization; Potency, µM, for inactives: max response, negative = inhibition, actives largely listed as inhibitors; hit rate 2.8% among 360,000; note: potency is the fitted concentration of half-maximal effect; series mostly up to about 57 µM; % is set by controls: 0 for no effect and ±100 for the full control effect; nearly all actives have a fitted effect of over 65% in size
Target sequence (P53350 whole entry, looked up, the tested form may be a part): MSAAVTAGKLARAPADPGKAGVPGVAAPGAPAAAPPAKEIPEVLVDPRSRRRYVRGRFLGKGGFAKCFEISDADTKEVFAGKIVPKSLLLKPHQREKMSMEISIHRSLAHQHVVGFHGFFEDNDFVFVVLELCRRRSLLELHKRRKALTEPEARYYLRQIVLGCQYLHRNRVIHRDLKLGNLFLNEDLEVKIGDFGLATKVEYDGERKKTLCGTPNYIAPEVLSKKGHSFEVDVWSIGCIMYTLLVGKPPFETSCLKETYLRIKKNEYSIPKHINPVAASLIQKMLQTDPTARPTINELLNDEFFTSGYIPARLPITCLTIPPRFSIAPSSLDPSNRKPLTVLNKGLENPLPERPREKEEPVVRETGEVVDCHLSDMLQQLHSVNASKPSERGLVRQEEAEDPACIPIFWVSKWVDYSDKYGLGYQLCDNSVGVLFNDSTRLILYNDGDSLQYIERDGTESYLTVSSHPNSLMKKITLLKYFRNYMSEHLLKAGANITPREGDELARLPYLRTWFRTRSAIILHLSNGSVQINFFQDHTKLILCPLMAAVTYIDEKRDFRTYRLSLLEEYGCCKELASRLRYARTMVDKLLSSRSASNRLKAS
G9a inh: qHTS Assay for Inhibitors of Histone Lysine Methyltransferase G9a; Histone-lysine N-methyltransferase EHMT2 (Homo sapiens), Q96KQ7; G9a H3K9 monomethylation, AlphaScreen, 2 h; Potency, µM (titrated, usually from 102 µM), without a hit: top-dose activity, negative = inhibition, usual class: inhibitors; hit rate 8.8% among 350,000; note: potency is the fitted concentration of half-maximal effect; % is set by controls: 0 for no effect and ±100 for the full control effect; nearly all actives have a fitted effect of over 75% in size
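G9a (20 nM) preincubated 15 min RT with compounds, then 500 nM biotinylated H3K9 peptide and 20 uM SAM added; 2 h RT reaction. Monomethyl-H3K9 product detected by AlphaScreen with anti-H3K9me1 antibody, streptavidin donor and anti-rabbit IgG acceptor beads.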
* hit, by the source's call; i = inactive; ? = inconclusive; . = no result given; [ ] = dose if it differs, or a comment. Hits are enriched below; roughly 12% of the tested compounds scored in any of these assays. Unless noted, calls come from the whole dose curve; as a rule, active = well fitted curve in the direction sought with a large enough effect; inconclusive = small, poorly fitted or top-dose-only effect, or another doubt; inactive = no such curve, though single readings can be large; an effect the other way counts as inactive or inconclusive.

SMILES	JMJD2A Tudor	BAZ2B block	PI5P4K alpha inh	HP1b binding inh	PLK1 PBD inh	G9a inh
N#Cc1cccc(NC(=O)N2CCCC3(CCN(C(=O)c4ccco4)CC3)C2)c1	.	.	.	.	.	-10%[12.7 µM]
Cc1ccc(S(=O)(=O)N(CC(=O)NCc2ccncc2)C2CCCCC2)cc1	?	6%	?	?	2.7µM*	-14%[59 µM]
Cc1ccc(N2C(=O)C3C(C2=O)N2CCCN2C3c2ccccc2)cc1C (stereo not drawn)	-15%	-21%	-7	?	?	?
COCCN(C(=O)CSc1nnc(C)n1Cc1ccccc1)c1c(N)n(CC(C)C)c(=O)[nH]c1=O	79µM*	-15%	-6	-3%	?	3%
O=C(NCc1ccccc1CN1CCCC1)c1ccc(Cl)c(N2CCCC2=O)c1	-7%	9%	-8	34%	-2%	20%[12.7 µM]
Cc1cc(C)c2nc(NNC(=O)c3cc(-c4cccs4)nc4ccccc34)sc2c1	?	?	-6	36%	-9%	32µM*
Cc1c(/C(O)=C2\C(=O)C(=O)N(CCN(C)C)C2c2ccco2)cnn1-c1ccccc1 (stereo not drawn)	12%	-5%	-1	19%	-3%	?
COc1ccc(OC)c(C2c3c(oc4ccc(C)cc4c3=O)C(=O)N2CCCN(C)C)c1 (stereo not drawn)	-8%	-3%	.	30%	.	9%[59 µM]
CCOC(=O)C1=C(C)NC2=C(C(=O)CCC2)C1c1ccc(N(C)C)cc1 (stereo not drawn)	-32%	-35%	.	-6%	-9%	?
COc1ccc(CNC(=O)[C@H](C)NC(=O)[C@@H]2Cc3ccccc3CN2)cc1	-9%	?	1	19%	-2%	71µM*
COc1ccc(C=C2c3ccccc3C(=O)c3ccccc32)c(OC)c1	.	13µM*	.	.	.	28µM*
O=C(O)CCCCCNS(=O)(=O)c1c(Cl)cccc1Cl	-19%	-8%	-4	37%	-1%	-29%[12.7 µM]
COc1cc(CN2CCC(C)CC2)ccc1OCc1ccccc1	25µM*	?	0	?	-11%	?
CCOC(=O)C1=CCC(c2ccccc2C)N(S(=O)(=O)c2ccc(C)cc2)C1 (stereo not drawn)	.	.	10	.	-2%	.
Cc1cccc(-c2noc(CCC(=O)NCCc3ccccc3)n2)c1	-11%	15%	-11	54%	-10%	9%
COc1ccccc1CNc1nc(NCc2cccs2)nc2ccsc12	.	.	-29	.	5%	.
CCCOc1ccc(S(=O)(=O)N2CCOCC2)cc1[N+](=O)[O-]	89µM*	-15%	-6	-7%	0%	0%[59 µM]
Cc1cc(C(=O)Nc2cnc3ccccc3c2)ccc1[N+](=O)[O-]	-6%	-5%	3	5%	-7%	-7%
COc1ccccc1NC(=O)CN1CCN(CC(=O)Nc2ccc(OC)c(OC)c2)CC1	-17%	-2%	0	40%	-8%	?
CCc1cccc(CC)c1NC(=O)CN1CCN(S(=O)(=O)c2ccccc2)CC1	-10%	-15%	-4	8%	-8%	45µM*
COc1ccc(N2CCN(CC(O)COC(C)(C)C)CC2)cc1 (stereo not drawn)	18µM*	45µM*	-3	?	0%	10µM*
N=c1n(CCN2CCCCC2)c2ccccc2n1CC(O)c1cccc(Br)c1 (stereo not drawn)	-20%	-10%	-3	32%	-7%	50µM*
COc1cccc(CCC(=O)Nc2cccc(S(=O)(=O)N3CCCC3)c2)c1OC	-22%	-22%	2	23%	-15%	1%[12.7 µM]
CCOC(=O)c1cc(C)[nH]c(=S)c1C#N	6.3µM*	?	?	-14%	27µM*	-1%[0.501 µM]
Cc1cc(C)c(S(=O)(=O)N2CCOC2CNC(=O)C(=O)NCCCn2ccnc2)c(C)c1 (stereo not drawn)	50µM*	13µM*	3	35%	-2%	.
SMILES	JMJD2A Tudor	BAZ2B block	PI5P4K alpha inh	HP1b binding inh	PLK1 PBD inh	G9a inh
Cc1ccc2[nH]c3c(c2c1)CCCC3NCCO (stereo not drawn)	?	?	11	-16%	-9%	50µM*
COc1ccc(C)cc1Nc1nc(N)c2cc(OC)c(OC)cc2n1	?	?	-12	31%	-3%	?
COC(=O)C1=C(C)NC(C)=C(C(=O)OC)C1c1ccc(-c2cccc(Cl)c2Cl)o1	-11%	-2%	4	34%	0%	-18%[59 µM]
Cc1c(O)c(=O)n(-c2ccccc2)n1C	-8%	30%	-2	16%	-1%	8.9µM*
CC1CCC(NC(=O)CCS(=O)(=O)c2ccc3c(c2)CC(C)N3C(=O)C2CC2)CC1 (stereo not drawn)	?	-17%[57.1 µM]	4	-9%	30µM*	-47%
Cc1cccc(OCc2ccc(-c3nc(C#N)c(N4CCN(c5ccccc5)CC4)o3)o2)c1	-35%	-38%	.	12%	.	-42%[59 µM]
Cc1cccnc1NC(=O)c1ccc2nc(N)sc2c1	-2%	4%	-8	14%	?	40µM*
O=C(NCCSc1c[nH]c2ccccc12)c1ccccc1Cl	-22%	-17%	.	21%	.	-43%[59 µM]
CC1CCN(CCOCCOc2ccc(Br)cc2Cl)CC1	2.8µM*	?	-3	?	-10%	8.9µM*
CCS(=O)(=O)c1ncc(Cl)c(C(=O)Nc2ccccc2OC)n1	-5%	-7%	-3	53%	3%	.
CCN(CC)c1ccc(N=Cc2ccc([N+](=O)[O-])o2)cc1	40µM*	10µM*	-24	22µM*	-23%	2.5µM*
Cc1ccc(-c2ccc(/C=N/n3cnnc3)o2)cc1Cl	?	-10%	9	15%	-7%	-4%[12.7 µM]
CCN(CC)CCn1c(NCc2ccc(C)o2)nc2ccccc21	?	?	1	6%	-1%	50µM*
O=C(O)C(=O)Nc1ncn[nH]1	.	.	-11	.	7%	.
O=c1cc(-c2ccccc2)nc2c(-c3ccccc3)c(C(F)(F)F)[nH]n12	43%	17%	7	84%	17µM*	12%
CCN(CC)c1ccc(CNc2nc3ccccc3n2CC)cc1	?	45µM*	3	?	-19%	32µM*
COc1ccc(C2=Nn3c(nnc3-c3ccccn3)SC2)cc1	40µM*	25µM*	12	25%	-7%	-97%
CC1CCCCN1CC(=O)Nc1ccc(N2CCCCCC2)cc1 (stereo not drawn)	1.4µM*	11µM*	-14	22µM*	-4%	3.2µM*
